# High-throughput results deposited in PubChem by National Center for Advancing Translational Sciences (NCATS).
# The list is not random: actives were taken first. Their share in the collection is about 12%.
# CHX counter – Cycloheximide Counterscreen for Small Molecule Inhibitors of Shiga Toxin; hit rate 12% among 300,000; max response, %; cell reporter, cycloheximide protein synthesis inhibition counterscreen; in the data active = max response mostly above about 13%, no sharp cut-off; inactive = mostly below about 14%; also: read at 38.3 µM for the half of the compounds with a filed dose; 0% is about no effect
# Shiga inhibitor – A qHTS for Small Molecule Inhibitors of Shiga Toxin; Vero cells, Shiga toxin protein synthesis inhibition reporter; inhibition, % at 38.7 µM; hit rate 9.2% among 290,000; AID 2315, 2010; in the data active = inhibition mostly above about 28%, no sharp cut-off; inactive = mostly below about 43%; also: 0% is about no effect
# Sm TGR inh – qHTS Assay for the Inhibitors of Schistosoma Mansoni Peroxiredoxins. Schistosoma mansoni thioredoxin glutathione reductase (TGR), Q962Y6. purified TGR, DTNB reduction, TNB absorbance 405 nm. Potency, µM (titrated, usually from 114 µM), without a hit: top-dose activity change, negative = inhibition, usual class: inhibitors. hit rate 3% among 360,000. AID 485364, 2010; active = well fitted inhibition curve with a large enough effect; inconclusive = small, poorly fitted or top-dose-only effect; inactive = no such curve, though single readings can be large or run the other way; also: potency is read from the fitted curve at half-maximal effect; % is scaled to controls: 0 for no effect and ±100 for the full control effect; nearly all actives have a fitted effect of over 60% in size
#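 TGR 20 nM + NADPH 100 uM (dispensed conc.), cpd preinc 15 min RT; start with NADPH (500 uM addition) then DTNB (15 mM addition). Kinetic TNB absorbance, 405 nm filter. Four-parameter Hill fit across titration.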
# FMDV antiviral – High Throughput Screening for Foot and Mouth Disease Virus Antivirals | FMDV antiviral cell-based qHTS | Potency, µM (top dose mostly 57.9 µM), for inactives: top-dose activity change, negative = inhibition, hits mostly inhibitors | hit rate 1.2% among 410,000; calls by dose curve; tested in HEK293T cells; also: read-out not given here; potency is read from the fitted curve at half-maximal effect; % is scaled to controls: 0 for no effect and ±100 for the full control effect; nearly all actives have a fitted effect of over 45% in size
# * marks the source's active call; other numbers are inactive results; u = inconclusive; x = not tested or not shown.
SMILES,CHX counter,Shiga inhibitor,Sm TGR inh,FMDV antiviral
Oc1ccc(-c2csc(Nc3ccccn3)n2)cc1,43.2*,122.0*,9.6%,16.6%
Cc1ccccc1NC(=O)c1onc2c1CCCC2,49.0*,123.0*,0.3%,3.6%
NS(=O)(=O)c1ccc(C(=O)Nc2ccc(-c3nc4cccnc4s3)cc2)cc1,48.2*,69.7*,-3.1%,54.2%
NS(=O)(=O)c1ccc(NC(=O)CCn2c(=O)oc3ccccc32)cc1,x,x,-1.6%,-8.9%
COc1ccc(Oc2ncnc3c2oc2ccccc23)cc1,x,x,3.6%,17.6%
CCC(C)/C(C)=N/NC(=O)c1ccc(CSc2nc3ccccc3s2)cc1 (stereo not given),20.1*,33.7,3.1%,-16.3%
CCn1c(-c2ccccc2)csc1=Nc1ccc(S(=O)(=O)O)cc1,-3.3,-7.0,-2.1%,u
c1cc(-c2nnc(-c3ccncc3)o2)ccn1,-0.5,14.1,7.7%,9.6%
CCOC(=O)c1cccc(NC(=O)C(C)n2nc(C)c3c(C)n(-c4ccccc4)nc3c2=O)c1 (stereo not given),x,x,-3.5%,u
CCOC(=O)CSc1nc2ccccc2c(=O)n1CCN1CCOCC1,-1.9,16.4,1.1%,-24.0%
Cc1cc(C)n(-c2nc(C)c(C)c(=O)n2CC(=O)Nc2ccc(Cl)c(Cl)c2)n1,x,x,5.1%,0.0%
COc1ccc(-c2cn3c(C)c(C(=O)Nc4cccc(C)n4)sc3n2)cc1,12.3*,-2.4,2.4%,-14.9%
COc1ccc(N2C(=O)[C@@H]3[C@H](C2=O)[C@H](C(C)=O)N2c4ccccc4C=C[C@@H]32)cc1,3.4,22.4,u,-5.3%
CCCC(C)NC(=O)/C=C/c1cccc([N+](=O)[O-])c1 (stereo not given),11.1*,-0.6,-1.8%,-4.0%
CCOc1cc(CNCCc2ccc(S(N)(=O)=O)cc2)ccc1OCc1ccccc1,-2.4,-18.7,0.0%,u
Clc1ccc(N2CCN(c3ncnc4c3nc3n4CCCC3)CC2)cc1,x,x,0.7%,u
O=[N+]([O-])c1ccc(C2CN=C(Nc3ccccc3)S2)cc1 (stereo not given),56.6*,77.3*,-4.8%,0.0%
COc1ccccc1CNc1ccc(CNc2ncn[nH]2)cc1,-1.2,4.8,13.2%,-7.2%
CCc1ccccc1NC(=O)c1ccc(CN2C(=O)CCn3nc(C)cc32)cc1,x,x,-2.3%,-25.1%
CCCNC(=O)Nc1ccsc1C(=O)OC,-2.2,30.6,-0.5%,0.9%
CCn1c(NC(=S)Nc2ccccc2)nc2ccccc21,28.9*,53.2*,-34.4%,65.0%
Fc1ccc(-[n+]2nc(Nc3ccccc3)sc2-c2ccc(OCc3ccccc3)cc2)cc1,0.3,-1.4,-12.7%,-10.4%
Cc1ccc(OC(=O)Nc2ccccc2)cc1,43.1*,64.9*,-3.4%,-6.3%
O=C(NCc1ccccn1)c1nc(-c2cccs2)no1,-1.1,42.7,46.2%,26.6%
CCCCN(CCCC)C1=C(C(=O)c2ccccc2)N(C)S(=O)(=O)c2ccccc21,x,x,0.2%,-8.2%
SMILES,CHX counter,Shiga inhibitor,Sm TGR inh,FMDV antiviral
CCOC(=O)Cn1c(CN(C)Cc2ccccc2)nc2c1c(=O)n(C)c(=O)n2C,x,x,x,14.1µM*
CNC(=O)[C@]1(C(F)(F)F)C[C@H](CCC2CCCCC2)CCCO1,18.1,-5.0,x,x
CCOc1ccccc1N1C(=O)CC(Sc2n[nH]c(-c3ccccc3)n2)C1=O (stereo not given),-1.5,-9.9,0.562µM*,u
Cc1cccc(Oc2ccc(NC(=O)CCC(=O)OCC(=O)c3ccc(Br)cc3)cc2)c1C,x,x,-6.6%,-1.2%
COCCCNc1ccn2nc(-c3ccccc3)cc2n1,x,x,x,-42.0%
CSc1ccccc1NC(=O)c1ccc([N+](=O)[O-])cc1,5.2,18.0,-0.9%,13.4%
CCN(CC)C(=O)Cn1cnc2ccccc2c1=O,-3.4,-7.5,-3.2%,-13.2%
COc1cc(OC)c(NC(=O)N2CCC(CN3CCCC3)CC2)cc1Cl,x,x,-5.4%,-10.2%
Cc1c(C(=O)N2CCCC2)oc2c1-c1nn(CC(=O)NCc3cccc(Br)c3)cc1CC2,x,x,-11.7%,-17.7%
Clc1ccc(OCc2nc(-c3ccccn3)n[nH]2)cc1,40.3*,20.8*,3.1%,27.9%
O=[N+]([O-])c1cc([N+](=O)[O-])c2cc3ccccc3nc2c1,-2.2,3.2,3.55µM*,28.2µM*
CN1CCN(C2CCN(Cc3ccc(O)c4ncccc34)CC2)CC1,x,x,1.58µM*,0.4%
CCOc1ccc(C(=O)Nc2nnn(CC)n2)cc1,35.6*,75.3*,0.0%,8.7%
CCOc1ccc(NC(=S)Nc2cccc3ccccc23)cc1,72.1*,88.8*,9.7%,29.5%
O=C(Nc1ccccc1O)c1ccc([N+](=O)[O-])cc1,26.6*,78.0*,u,23.3%
CCOc1ccc2nc(NC(=S)N(C)C)sc2c1,56.0*,104.2*,-12.7%,-2.8%
CCC(=O)NCCc1nc2cc(NC(=O)c3ccccc3OC)ccc2n1C,43.3*,25.2,-0.3%,x
